Test results reported in ChEMBL document CHEMBL3433997, “St. Jude Leishmania screening dataset” (2016).

Experiments:
Type in all cases: functional
[1] = target: Solute carrier family 2, facilitated glucose transporter member 1 (Homo sapiens) (UniProt P11166); assay: ST_JUDE_LEISH: Cytotoxicity at 2uM final concentration against transgenic Leishmania Mexicana promastigotes LmGLUT1 that are glucose transport deficient and complemented with the human glucose transporter GLUT1. Activity is measured by DNA content using SYBR green in vitro
[2] = target: Hexose transporter 1 (Plasmodium falciparum) (UniProt O97467); assay: ST_JUDE_LEISH: Cytotoxicity at 2uM final concentration against transgenic Leishmania Mexicana promastigotes LmPfHT that are glucose transport deficient and complemented with the Plasmodium falciparum hexose transporter. Activity is measured by DNA content using SYBR green in vitro
[3] = target: Glucose transporter (Leishmania mexicana) (UniProt O61059); assay: ST_JUDE_LEISH: Cytotoxicity at 2uM final concentration against transgenic Leishmania Mexicana promastigotes LmGT2 that are glucose transport deficient and complemented with the L. Mexicana glucose transporter 2. Activity is measured by DNA content using SYBR green in vitro

Solute carrier family 2, facilitated glucose transporter member 1 (Homo sapiens), sequence (P11166 whole entry): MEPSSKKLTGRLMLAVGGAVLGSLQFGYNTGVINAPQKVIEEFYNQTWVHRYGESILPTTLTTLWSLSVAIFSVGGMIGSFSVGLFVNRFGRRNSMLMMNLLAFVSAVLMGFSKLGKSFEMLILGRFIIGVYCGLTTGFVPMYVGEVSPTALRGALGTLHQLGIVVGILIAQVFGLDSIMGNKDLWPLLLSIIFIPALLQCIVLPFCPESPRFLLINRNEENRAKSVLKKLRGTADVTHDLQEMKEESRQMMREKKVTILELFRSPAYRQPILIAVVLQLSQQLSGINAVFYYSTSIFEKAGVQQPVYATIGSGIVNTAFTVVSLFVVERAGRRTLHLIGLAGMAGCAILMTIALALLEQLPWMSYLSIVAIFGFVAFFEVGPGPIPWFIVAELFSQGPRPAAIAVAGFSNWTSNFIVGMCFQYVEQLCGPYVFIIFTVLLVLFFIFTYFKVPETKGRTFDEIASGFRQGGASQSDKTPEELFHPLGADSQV

| Compound | inhibition [1] [%] | inhibition [2] [%] | inhibition [3] [%] |
| --- | --- | --- | --- |
| COc1cc(OC)c(NC(=O)C2c3ccccc3C(=O)N(CC(C)C)C2c2cccs2)cc1Cl (stereo not drawn) | -4.11 | 2.33 | 5.96 |
| CCOC(=O)N1CCN(C(=O)Nc2ccc(Cl)cc2)CC1 | 1.34 | 1 | 0.32 |
| CCOC(=O)c1c(C)n(-c2ccc(Cl)cc2)c2ccc(OC(=O)C=Cc3ccccc3)cc12 | 2.75 | 5.54 | 5.18 |
| O=C(Nc1ccc(S(=O)(=O)N2CCCCCC2)cc1)c1cc(-c2ccccc2O)n[nH]1 | 9.89 | 8.12 | 8.68 |
| Nc1nc(N)c2c3c(cnc2n1)CCCC3 | 9.74 | 9.11 | 10.8 |
| O=[N+]([O-])c1cccc(CNCC2CCN(Cc3ccc(-c4ccccc4)cc3)CC2)c1 | 3.06 | 2.39 | 0.56 |
